{"source": "PubChem BioAssay AID1347041", "about": "(National Center for Advancing Translational Sciences (NCATS), 2019)", "note": "The whole screen tested about 480,000 compounds, of which about 740 (0.15%) were called active. Many of the other results were omitted from the sample, so actives are more common in it than they were. Values without a mark were called inactive. Rule as the data show it: active = activity change below about -30%; inconclusive = mostly about -25% to -30%; inactive = weaker than that.", "data": [{"molecular_target": "L-lactate dehydrogenase A chain (Homo sapiens) (UniProt P00338)", "assay": "qHTS assay for inhibitors of human lactate dehydrogenase;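 also: values are at about 110 or 230 µM; plate controls were DMSO wells for no effect and wells without enzyme for full effect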", "settings": "purified LDHA, NADH/diaphorase-resazurin fluorescence; active compounds read low", "source_text": "LDH is a key glycolytic enzyme that catalyzes the final step in the glycolytic pathway, reducing pyruvate to lactate and regenerating NAD+ equivalents necessary for continued glycolysis. LDHA has been linked to the carcinogenesis and malignancy in numerous forms of cancers and many other diseases. Consequently, both pharma and academia have invested in significant research efforts to identify small molecule therapeutics. Such attempts have been stalled or abandoned due to limited success in discovering potent and drug-like inhibitors that can be utilized to validate LDHA in vivo as a drug target, a necessary step toward advancing such a molecule towards the clinic Towards this goal we designed and performed a quantitative high-throughput screening (qHTS) campaign to discover novel compounds that are potent inhibitors of LDHA enzyme activity and cancer cell line growth.\nThe assay was optimized to 1536-well plates. Briefly, 3 µL of human lactate dehydrogenase 5 (#A38558H, Meridian Life Science, Inc., Memphis, TN) in LDH assay buffer (200 mM Tris HCl pH 7.4, 100 microM EDTA and 0.01% Tween-20) was added to a black solid bottom 1536-well assay plate (Greiner Bio-One) using a BioRAPTR FRD dispenser (Beckman Coulter, Brea, CA). A 1536-well pintool dispenser outfitted with 20 nL pins (Wako Automation, San Diego, CA) was used to transfer 23 nL of DMSO-solubilized compound (both library and vehicle controls) to each 1536-well assay plate. Following compound transfer, 1 µL of substrate solution containing NADH and sodium pyruvate (Sigma-Aldrich, St. Louis, MO) in LDH assay buffer was dispensed via BioRAPTR FRD to initiate the reaction. Final concentrations in the 4 microL reaction volume were 2 nM LDHA enzyme, 0.06 mM NADH and 0.2 mM sodium pyruvate. Following a 5 minute incubation period at room temperature, 1 µL of detection reagent (C. kluyveri diaphorase (Sigma-Aldrich) and resazurin sodium salt (Sigma-Aldrich) in LDH assay buffer) was added to a total volume of 5 µL. Final concentrations of detection reagents were 0.133 mg/mL diaphorase and 37 µM resazurin. Plates were immediately transferred to a ViewLux microplate imager (PerkinElmer, Waltham, MA), and any resulting resorufin fluorescence was measured (ex540, em590 nm) at 0 and 20 minutes. Fluorescence was normalized using enzyme-free and DMSO-treated control wells on each plate.", "values": [{"compound": "C=CCN1C(=O)NC(=O)/C(=C/c2ccc(OCC(=O)Nc3ccc(C)cc3)cc2)C1=O", "activity change": "-1.94%"}, {"compound": "ClCc1cccnc1", "activity change": "-7.12%"}, {"compound": "O=C(COc1ccc2c(=O)c(-c3ccccc3)coc2c1)N1CCN(CCO)CC1", "activity change": "3.12%"}, {"compound": "COc1cc(-c2c(C#N)c(N)nc3c2c(=O)nc2sccn23)ccc1OCc1ccccc1C", "activity change": "6.76%"}, {"compound": "Cc1c(-c2ccc(Br)cc2)c(=O)oc2ccc(OC(=O)N(C)C)cc12", "activity change": "8.34%"}, {"compound": "CCN1CCN(C(=O)COc2ccc3c(=O)c(Oc4ccccc4)c(C)oc3c2)CC1", "activity change": "-13.1%"}, {"compound": "Cc1ccc(C2(O)CC(C)N(C)CC2C)c(C)c1", "note": "(stereo not given)", "activity change": "1.58%"}, {"compound": "N/C(=N\\N=C\\c1ccco1)N[N+](=O)[O-]", "activity change": "6.01%"}, {"compound": "COC(=O)C(O)(c1ccc(N(C)C(=O)O/N=C(/C)Cl)cc1)C(F)(F)F", "note": "(stereo not given)", "activity change": "1.08%"}, {"compound": "CCOC(=O)C1=C(N)OC(C)=C(C(=O)OC(C)C)C12C(=O)Nc1ccc(Br)cc12", "note": "(stereo not given)", "activity change": "12.9%"}, {"compound": "O=C(O)COc1ccccc1/C=C1\\C(=O)NC(=O)N(CCC2=CCCCC2)C1=O", "activity change": "-34.5% (active)"}, {"compound": "Cc1nc(CN2CCNCC2)cs1", "activity change": "0.726%"}, {"compound": "COc1ccccc1N=C1SCCCN1C", "activity change": "-34.1% (active)"}, {"compound": "C[N+]12CN3CN(CN(C3)C1)C2", "activity change": "-52.1% (active)"}, {"compound": "Cc1[nH]nc2c1C(c1ccc(C(=O)O)cc1)SCC(=O)N2", "note": "(stereo not given)", "activity change": "4.1%"}]}]}
